# Compound activity as filed in PubChem.
# G9a inh – qHTS Assay for Inhibitors of Histone Lysine Methyltransferase G9a; Histone-lysine N-methyltransferase EHMT2 (Homo sapiens), Q96KQ7; G9a H3K9 monomethylation, AlphaScreen, 2 h; Potency, µM (series often up to 102 µM), for the others: at the top dose activity, negative = inhibition, most hits filed as inhibitors; hit rate 8.8% among 350,000; AID 504332, 2011; also: % is scaled to controls: 0 for no effect and ±100 for the full control effect; nearly all actives have a fitted effect of over 75% in size
#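 G9a (20 nM) was preincubated 15 min with compound, then reacted 2 h at room temperature with 500 nM biotin-H3K9 peptide and 20 µM SAM. Monomethyl-H3K9 detected by AlphaScreen using anti-H3K9me1 antibody.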
# JMJD2A Tudor inh – qHTS Assay for Inhibitors of JMJD2A-Tudor Domain; hit rate 4.4% among 390,000; Lysine-specific demethylase 4A (Homo sapiens), O75164; AlphaScreen JMJD2A-Tudor / H3K4me3 peptide binding; Potency, µM (titrated, usually from 114 µM), for the others: at the top dose activity change, negative = inhibition, hits mostly inhibitors; also: % is scaled to controls: 0 for no effect and ±100 for the full control effect; nearly all actives have a fitted effect of over 50% in size
# L3MBTL1 inh – qHTS Assay for the Inhibitors of L3MBTL1 | Lethal(3)malignant brain tumor-like protein 1 (Homo sapiens), Q9Y468 | AlphaScreen L3MBTL1–H3K9me1 peptide binding | Potency, µM (doses to about 57.1 µM), for inactives: at the top dose activity, negative = inhibition, hits mostly inhibitors | hit rate 0.66% among 230,000 | AID 485360, 2010; also: % is scaled to controls: 0 for no effect and ±100 for the full control effect; nearly all actives have a fitted effect of over 60% in size
#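 L3MBTL1 (50 nM) pre-complexed 30 min with biotinylated H3(1-15)K9me1 peptide (75 nM), then compounds added for 30 min at room temperature; AlphaScreen streptavidin donor/nickel chelate acceptor beads (10 ug/mL final) read after 30 min dark incubation.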
# Sfp PPTase inh – qHTS Assay for Inhibitors of Bacillus subtilis Sfp phosphopantetheinyl transferase (PPTase); Biochemical Sfp PPTase activity, qHTS; 4'-phosphopantetheinyl transferase ffp (Bacillus subtilis), Q9F4F7; hit rate 3.5% among 310,000; Potency, µM, for the others: largest response in the series, negative = inhibition, actives largely listed as inhibitors;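 also: the enzyme is Sfp with the accession as filed and its product quenches rhodamine fluorescence; 0% = enzyme reaction without inhibitor and -100% = no enzyme wells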
#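 Fluorescence-quenching assay: 15 nM Sfp-PPTase preincubated 15 min at room temperature with compound, then 5 uM rhodamine-CoA and 12.5 uM BHQ-2-labelled YbbR peptide added. Fluorescence (ex 525/em 598 nm) read at start and after 30 min; difference gives rate.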
# HP1b chromo inh – HTS for Inhibitors of HP1-beta Chromodomain Interactions with Methylated Histone Tails | AlphaScreen HP1-beta / biotin-H3K9me3 peptide binding | Potency, µM (series often up to 114 µM), inactives show top-dose activity change, negative = inhibition, most hits filed as inhibitors | hit rate 0.56% among 390,000 | AID 540317, 2011; also: nearly all actives have a fitted effect of over 70% in size
#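 HP1-beta protein (50 nM final) preincubated 30 min at room temperature with biotinylated H3(1-18)K9me3 peptide (50 nM) in PBS pH 7.4, 0.01% Tween-20, then compound added for 30 min. AlphaScreen streptavidin donor/nickel chelate acceptor beads (10 ug/mL final), 30 min dark, luminescence read.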
# BAZ2B block – qHTS Assay for Inhibitors of BAZ2B; Bromodomain adjacent to zinc finger domain protein 2B (Homo sapiens), Q9UIF8; AlphaScreen BAZ2B-H3K14Ac peptide displacement; Potency, µM (doses to about 114 µM), without a hit: top-dose activity change, negative = inhibition, most hits filed as inhibitors; hit rate 4.4% among 360,000; also: % is scaled to controls: 0 for no effect and ±100 for the full control effect; nearly all actives have a fitted effect of over 60% in size
#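 BAZ2B 50 nM plus b-H3(5-23)K14Ac 50 nM, PBS pH 7.4/0.01% Tween-20, 30 min RT; compound added (max 110 uM), 30 min RT; streptavidin donor/Ni-chelate acceptor beads 10 ug/mL final, 20 min dark; AlphaScreen read.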
# Starred values were filed as active, the others as inactive; ? = inconclusive; / = no result shown; ! = not active in a repeat; [ ] = another dose, or the depositor's remark. This is a sample that favours compounds with a hit; in the whole collection about 12% have one here. Calls follow the shape of the dose curve; as a rule, active = well fitted curve in the direction sought with a large enough effect; inconclusive = small, poorly fitted or top-dose-only effect, or another doubt; inactive = no such curve, though single readings can be large; an effect the other way counts as inactive or inconclusive. Potency is read from the fitted curve at half-maximal effect.
SMILES,G9a inh,JMJD2A Tudor inh,L3MBTL1 inh,Sfp PPTase inh,HP1b chromo inh,BAZ2B block
N#C/C(=C/c1ccc(Br)o1)C(N)=O,1.4%[59 µM],8.6%,-2.8%,6.9%,39.1%,-3.9%
Cc1ccc(-n2nc(C)c3c(C)cc(=O)n(CC(=O)Nc4ccc(Br)cc4F)c32)cc1,9.5%[59 µM],0.0%,/,/,24.5%,0.3%
CCOC(=O)c1ccccc1NC1c2ccccc2C(=O)N1C1CCN(C(=O)OCC)CC1 (centres undefined),39.8µM*,-18.8%,?,-6.8%,18.0%,-25.5%
Cc1ccc(CCNS(=O)(=O)c2ccc(C)cc2)cc1,3.7%,31.6%,12.4%,2.8%,51.4%,3.0%
Cc1ccc(OCCCCn2cnc3ccccc32)c(C)c1,7.94µM*,1.58µM*,/,50.1µM*,?,25.1µM*
O=C1C=C(c2ccccc2)OC(c2ccccc2)O1 (centres undefined),?,14.0%,-24.9%,13.4%,81.1%,50.1µM*
COc1cc(/C=C/c2nc3ccccc3s2)cc(OC)c1O,50.1µM*,-7.0%,12.7%,-38.7%,17.2%,?
O=C(Nc1ccc(-c2n[nH]c(=S)o2)cc1)c1ccccc1Br,8.91µM*,-4.1%,0.8%,-6.8%,21.6%,-0.8%
COc1cccc(NC(=O)c2oc3ccccc3c2NC(=O)c2ccccc2C)c1,-17.9%[59 µM],-10.6%,/,/,36.7%,-13.1%
COc1cc(NC(=O)CSc2nc3nc(C)c(Cc4ccccc4)c(C)n3n2)cc(OC)c1OC,5.1%[59 µM],-22.3%,/,/,14.0%,-17.6%
Cc1cc2c(s1)c1cnn(Cc3ccccc3)c(=O)c1n2C,/,2.7%,/,/,/,/
CCOC(=O)c1cc(-c2ccc(F)cc2)n(CCC(=O)Nc2nc3ccc(OC)cc3s2)c1C,-49.5%[59 µM],56.2µM*,/,/,-25.2%,?
COc1ccccc1NC(=O)C(C)OC(=O)C(C)SCC(=O)Nc1ccc(C)cc1 (centres undefined),35.5µM*,-9.7%,2.2%,/,24.7%,11.0%
COc1ccc2c(c1)c(/C=N/Nc1nc3ccccc3[nH]1)c(C)n2C,/,?,?,11.2µM*,-11.0%,28.2µM*
O=C(NCCCN1CCOCC1)c1cc(-c2ccc(F)cc2)nc2ccccc12,0.6%[12.7 µM],9.1%,4.6%,/,29.8%,-2.6%
O=C(O)COc1ccccc1/C=N/NC(=O)CSc1nc2ccccc2c(=O)n1-c1ccc(Cl)cc1,?,?,/,2.4%,15.1%,56.2µM*
O=C(Nc1ccc2c(c1)OCO2)NC1(C(F)(F)F)Oc2ccccc2O1,6.31µM*,-33.7%,/,-7.3%,18.8%,-21.7%
CCCSCCCNC(=O)CN1C(=O)COc2ccc(S(=O)(=O)N3CCC(C)CC3)cc21,4.1%[59 µM],4.3%,/,/,41.3%,0.5%
COc1ccc2o/c(=N\O)c(C(=O)Nc3ccccc3OC)cc2c1,1.58µM*,-24.8%,/,50.1µM*,5.4%,-24.4%
COc1ccc(-c2[nH]c(-c3ccc(C)cc3)nc2SCC(=O)Nc2nccs2)cc1,44.7µM*,?,-7.6%,9.9%,?,?
CCn1cc(S(=O)(=O)c2cccc(Cl)c2)c(=O)c2cc(F)c(N3CCC(C)CC3)cc21,4.6%[59 µM],-15.8%,/,/,18.0%,1.7%
Cc1nc(CCN2C(=O)c3ccccc3C2=O)cs1,?,-6.9%,2.7%,79.4µM*,-19.4%,-4.4%
COCCCN1C(=O)/C(=C/c2ccc(CNS(=O)(=O)c3ccccc3)o2)C(C(=O)OC)=C1C,28.2µM*,56.2µM*,-11.0%,14.1µM*,-11.3%,-38.1%
CCN(CC)S(=O)(=O)c1ccc2c(c1)nc(SCC(=O)N(C)C1CCS(=O)(=O)C1)n2CC (centres undefined),?,-16.5%,9.8%,/,-2.1%,-20.8%
COc1cc2c(C(=O)NCc3ccc(C)o3)cn(CC(C)C)c(=O)c2cc1OC,44.7µM*,-21.2%,-7.0%,44.7µM*,10.2%,4.4%[57.1 µM]
Cc1ccc(NC(=O)NC2=NN(c3ccccc3)C(=O)/C2=C2/CCCN2C)cc1,-46.1%,-6.5%,?,-18.4%,39.2%,1.5%
